Source: PubChem BioAssay (NCI)
Compounds without any hit were thinned out: in the full panel of roughly 83,000, 20% have a hit.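 48-hour exposure, single concentration, 96-well plates; percent growth endpoint where 0 means no net growth. Active: below 10.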 Activity calls are given as the source filed them.

How the values were obtained:
Experiment in all cases: NCI-60 one-dose screen, 48 h (100 = growth as untreated, 0 = no growth, -100 = all killed)
Conditions in all cases: 10 µM unless noted
SK-MEL-2 melanoma = tested on: SK-MEL-2 melanoma
EKVX NSCLC = tested on: EKVX NSCLC
SN12C renal = tested on: SN12C renal
UO-31 renal = tested on: UO-31 renal
TK-10 renal = tested on: TK-10 renal
ACHN renal = tested on: ACHN renal
CAKI-1 renal = tested on: CAKI-1 renal
A498 renal = tested on: A498 renal
CCRF-CEM leukemia = tested on: CCRF-CEM leukemia
MOLT-4 leukemia = tested on: MOLT-4 leukemia
SR leukemia = tested on: SR leukemia
RPMI-8226 leukemia = tested on: RPMI-8226 leukemia
OVCAR-8 ovarian = tested on: OVCAR-8 ovarian
OVCAR-5 ovarian = tested on: OVCAR-5 ovarian
OVCAR-4 ovarian = tested on: OVCAR-4 ovarian
SK-OV-3 ovarian = tested on: SK-OV-3 ovarian
IGROV1 ovarian = tested on: IGROV1 ovarian
OVCAR-3 ovarian = tested on: OVCAR-3 ovarian
HS 578T breast = tested on: HS 578T breast
NCI/ADR-RES ovarian = tested on: NCI/ADR-RES ovarian

Measured: growth

CCCCOc1ccc(/C=C2/SC(N3CCCC3)=NC2=O)cc1
inactive: SK-MEL-2 melanoma 105% | EKVX NSCLC 94.5% | SN12C renal 87.3% | UO-31 renal 82.4% | TK-10 renal 103% | ACHN renal 103% | CAKI-1 renal 96.8% | A498 renal 91.3% | CCRF-CEM leukemia 84.3% | MOLT-4 leukemia 95.6% | SR leukemia 91.1% | RPMI-8226 leukemia 84.8% | OVCAR-8 ovarian 99.7% | OVCAR-5 ovarian 90.1% | OVCAR-4 ovarian 80.6% | SK-OV-3 ovarian 96.9% | IGROV1 ovarian 95.1% | OVCAR-3 ovarian 106% | HS 578T breast 116% | NCI/ADR-RES ovarian 90.8%

O=C(CN1CCN(c2cc3c(cc2F)c(=O)c(C(=O)N/N=C/c2ccccc2O)cn3C2CC2)CC1)N/N=C\c1ccccc1O
inactive: SK-MEL-2 melanoma 33.2% | EKVX NSCLC 23% | SN12C renal 24.7% | TK-10 renal 43.2% | ACHN renal 13.5% | A498 renal 86.1% | SR leukemia 14.6% | RPMI-8226 leukemia 25.4% | OVCAR-8 ovarian 25.8% | OVCAR-5 ovarian 39% | OVCAR-4 ovarian 19.8% | SK-OV-3 ovarian 34.5% | IGROV1 ovarian 21.5% | OVCAR-3 ovarian 30.7% | HS 578T breast 57.4% | NCI/ADR-RES ovarian 23.6%
active: UO-31 renal 4.8% | CAKI-1 renal 5.22% | CCRF-CEM leukemia 8.24% | MOLT-4 leukemia 9.45%

CC(C)(C)n1cc(-c2ccnc(NCCCNS(=O)(=O)c3ccc(Br)cc3)c2)c(-c2cccc(O)c2)n1
active: MOLT-4 leukemia 6.97% | SR leukemia -16% | RPMI-8226 leukemia -6%
inactive: SK-MEL-2 melanoma 19% | EKVX NSCLC 50.1% | SN12C renal 42.9% | UO-31 renal 39% | TK-10 renal 90.1% | ACHN renal 33.1% | CAKI-1 renal 36.7% | A498 renal 35.1% | CCRF-CEM leukemia 25.5% | OVCAR-8 ovarian 41.1% | OVCAR-5 ovarian 38.5% | OVCAR-4 ovarian 36.5% | SK-OV-3 ovarian 62.6% | IGROV1 ovarian 34.9% | HS 578T breast 16.9% | NCI/ADR-RES ovarian 43.7%

COc1cc(/C=C/C(=O)c2ccc(Nc3ncnc4cc(OC)c(OC)cc34)cc2)cc(OC)c1
inactive: SK-MEL-2 melanoma 105% | EKVX NSCLC 101% | SN12C renal 91.1% | UO-31 renal 94.4% | TK-10 renal 104% | ACHN renal 102% | CAKI-1 renal 97.6% | A498 renal 95.8% | CCRF-CEM leukemia 63.2% | MOLT-4 leukemia 53.8% | SR leukemia 30.6% | OVCAR-8 ovarian 95.3% | OVCAR-5 ovarian 112% | OVCAR-4 ovarian 107% | SK-OV-3 ovarian 116% | IGROV1 ovarian 99.5% | OVCAR-3 ovarian 104% | HS 578T breast 97.3% | NCI/ADR-RES ovarian 97.3%
active: RPMI-8226 leukemia -2.38%

Nc1nc(-c2ccccc2)c(CCCOc2ccc(NC(=O)CBr)cc2)c(=O)[nH]1
inactive: SK-MEL-2 melanoma 101% | EKVX NSCLC 117% | SN12C renal 91.5% | UO-31 renal 71% | TK-10 renal 102% | ACHN renal 96.2% | CAKI-1 renal 106% | A498 renal 103% | CCRF-CEM leukemia 29.1% | MOLT-4 leukemia 96.1% | SR leukemia 117% | RPMI-8226 leukemia 112% | OVCAR-8 ovarian 98.3% | OVCAR-5 ovarian 104% | OVCAR-4 ovarian 92.1% | SK-OV-3 ovarian 125% | IGROV1 ovarian 125% | HS 578T breast 99.1% | NCI/ADR-RES ovarian 106%

c1coc(CNc2ccnc(Nc3ccc(OCCN4CCCCC4)cc3)n2)c1
active: OVCAR-8 ovarian -5.87%
inactive: SK-MEL-2 melanoma 104% | EKVX NSCLC 95.1% | SN12C renal 78% | UO-31 renal 71.2% | TK-10 renal 107% | ACHN renal 100% | CAKI-1 renal 92.3% | A498 renal 59.8% | CCRF-CEM leukemia 81.4% | MOLT-4 leukemia 81.1% | SR leukemia 61.5% | RPMI-8226 leukemia 71.1% | OVCAR-5 ovarian 97% | OVCAR-4 ovarian 87.6% | SK-OV-3 ovarian 103% | IGROV1 ovarian 98.1% | OVCAR-3 ovarian 90.1% | HS 578T breast 80.9% | NCI/ADR-RES ovarian 104%

CCCC(=O)Oc1ccc(/C(=C(\C)c2ccccc2)c2ccc(OCCN(CC)CC)cc2)cc1
inactive: SK-MEL-2 melanoma 97.2% | EKVX NSCLC 99.3% | SN12C renal 86.3% | UO-31 renal 51.4% | TK-10 renal 86% | ACHN renal 90.7% | CAKI-1 renal 96.9% | A498 renal 93.7% | CCRF-CEM leukemia 69.7% | MOLT-4 leukemia 53.7% | SR leukemia 28.2% | RPMI-8226 leukemia 55.4% | OVCAR-8 ovarian 83.3% | OVCAR-5 ovarian 88.7% | OVCAR-4 ovarian 86.6% | SK-OV-3 ovarian 91.7% | OVCAR-3 ovarian 94.9% | HS 578T breast 42.6% | NCI/ADR-RES ovarian 86.7%

Cc1ccc(/C=C2\CN(C(=O)CCN3CCC(=NO)CC3)C/C(=C\c3ccc(C)cc3)C2=O)cc1
inactive: SK-MEL-2 melanoma 91.5% | TK-10 renal 20.2% | A498 renal 46.6% | OVCAR-8 ovarian 20.4% | OVCAR-4 ovarian 20.9% | SK-OV-3 ovarian 87.8% | NCI/ADR-RES ovarian 14.6%
active: EKVX NSCLC 8.39% | SN12C renal -34.4% | UO-31 renal -86% | ACHN renal -38.8% | CAKI-1 renal 5.48% | CCRF-CEM leukemia 1.97% | MOLT-4 leukemia 3.31% | SR leukemia -0.19% | RPMI-8226 leukemia -9.83% | OVCAR-5 ovarian -8.32% | IGROV1 ovarian -14% | OVCAR-3 ovarian 8.71% | HS 578T breast 6.55%

O=[N+]([O-])c1cc(S(=O)(=O)Oc2ccccc2)ccc1Cl
inactive: SK-MEL-2 melanoma 87.5% | EKVX NSCLC 65% | SN12C renal 29.6% | TK-10 renal 52.3% | ACHN renal 37.6% | A498 renal 96.7% | MOLT-4 leukemia 19.4% | RPMI-8226 leukemia 17% | OVCAR-8 ovarian 40.7% | OVCAR-5 ovarian 66.8% | SK-OV-3 ovarian 102% | NCI/ADR-RES ovarian 46.6%
active: UO-31 renal -87.7% | CAKI-1 renal -89.4% | CCRF-CEM leukemia -22.1% | SR leukemia 1.34% | OVCAR-4 ovarian -28.4% | IGROV1 ovarian -78.2% | OVCAR-3 ovarian -94.7% | HS 578T breast -7.12%

O=C1c2ccccc2-c2ccccc2C1(Cl)Cl
active: SK-MEL-2 melanoma -71% | EKVX NSCLC -93.2% | SN12C renal -76.1% | UO-31 renal -100% | ACHN renal -67% | CAKI-1 renal -92.1% | MOLT-4 leukemia 0.097% | RPMI-8226 leukemia -10.8% | OVCAR-8 ovarian -90.4% | OVCAR-5 ovarian -73.7% | OVCAR-4 ovarian -98.6% | IGROV1 ovarian -98.5% | OVCAR-3 ovarian -87.2% | HS 578T breast -7.35% | NCI/ADR-RES ovarian -44.2%
inactive: TK-10 renal 90% | A498 renal 101% | CCRF-CEM leukemia 11.2% | SR leukemia 16.7% | SK-OV-3 ovarian 94.5%

CC(=O)Oc1csc(N(C(C)=O)c2cccc(C(F)(F)F)c2)n1
inactive: SK-MEL-2 melanoma 96.7% | EKVX NSCLC 46.1% | SN12C renal 89.6% | UO-31 renal 91% | TK-10 renal 108% | ACHN renal 102% | CAKI-1 renal 98.4% | A498 renal 85.2% | CCRF-CEM leukemia 60.9% | MOLT-4 leukemia 104% | SR leukemia 107% | RPMI-8226 leukemia 75.8% | OVCAR-8 ovarian 94.1% | OVCAR-5 ovarian 96.2% | OVCAR-4 ovarian 89.4% | SK-OV-3 ovarian 99.6% | OVCAR-3 ovarian 103% | HS 578T breast 93% | NCI/ADR-RES ovarian 104%

CCCCOc1ccc(/C=C2/SC(N3CCOCC3)=NC2=O)cc1OCC
active: SK-OV-3 ovarian -16.1%
inactive: SK-MEL-2 melanoma 102% | EKVX NSCLC 90.8% | SN12C renal 85.2% | UO-31 renal 79.4% | TK-10 renal 116% | ACHN renal 96% | CAKI-1 renal 84.8% | A498 renal 90.2% | CCRF-CEM leukemia 90% | MOLT-4 leukemia 101% | SR leukemia 89.5% | RPMI-8226 leukemia 95.6% | OVCAR-8 ovarian 103% | OVCAR-5 ovarian 88.3% | OVCAR-4 ovarian 87.6% | IGROV1 ovarian 89% | HS 578T breast 104% | NCI/ADR-RES ovarian 94.5%

COc1cc(NC(N)=NCCC(C)(C)c2ccc(C(F)(F)F)cc2)ncc1C#N
inactive: SK-MEL-2 melanoma 48.8% | EKVX NSCLC 24.8% | SN12C renal 27.4% | TK-10 renal 13.8% | ACHN renal 45.1% | CAKI-1 renal 40.8% | A498 renal 48.1% | CCRF-CEM leukemia 24.6% | OVCAR-8 ovarian 24.4% | OVCAR-5 ovarian 47.2% | OVCAR-4 ovarian 18.9% | SK-OV-3 ovarian 56.8% | IGROV1 ovarian 24.1% | HS 578T breast 63% | NCI/ADR-RES ovarian 24.3%
active: UO-31 renal 4.93% | MOLT-4 leukemia -10.7% | SR leukemia -49% | RPMI-8226 leukemia -48.7%

O=C(Nc1ccc(NCCN2CCOCC2)nc1)c1ccc([N+](=O)[O-])cc1
inactive: SK-MEL-2 melanoma 108% | EKVX NSCLC 87.2% | SN12C renal 107% | UO-31 renal 96.2% | TK-10 renal 114% | ACHN renal 109% | CAKI-1 renal 99% | A498 renal 92.5% | CCRF-CEM leukemia 101% | MOLT-4 leukemia 118% | SR leukemia 113% | RPMI-8226 leukemia 107% | OVCAR-8 ovarian 96.2% | OVCAR-5 ovarian 105% | OVCAR-4 ovarian 103% | SK-OV-3 ovarian 107% | OVCAR-3 ovarian 114% | HS 578T breast 104% | NCI/ADR-RES ovarian 105%

C=C1C(=O)O[C@H]2[C@H]1CC/C(Cn1cc(-c3cccc(Cl)c3)nn1)=C\CC[C@@]1(C)O[C@@H]21
active: SK-MEL-2 melanoma -40.8% | EKVX NSCLC -18.4% | SN12C renal -37.1% | UO-31 renal -95.4% | TK-10 renal -97.1% | ACHN renal -89% | CAKI-1 renal -82.2% | A498 renal -26.2% | CCRF-CEM leukemia -40.8% | MOLT-4 leukemia -18.6% | SR leukemia -3.12% | RPMI-8226 leukemia -34% | OVCAR-8 ovarian -43.7% | OVCAR-5 ovarian -36.7% | OVCAR-4 ovarian -71.3% | IGROV1 ovarian -50.4% | HS 578T breast -0.629%
inactive: SK-OV-3 ovarian 80.8% | NCI/ADR-RES ovarian 10.7%

COc1ccc(CN2CCc3c(Sc4ccccc4)nc(N)nc3C2=O)c(OC)c1
active: RPMI-8226 leukemia -6.07%
inactive: SK-MEL-2 melanoma 58.6% | EKVX NSCLC 57% | SN12C renal 53.1% | UO-31 renal 29.6% | TK-10 renal 59.9% | ACHN renal 65% | CAKI-1 renal 27.7% | A498 renal 66% | CCRF-CEM leukemia 46.7% | MOLT-4 leukemia 35.5% | SR leukemia 43.3% | OVCAR-8 ovarian 44.8% | OVCAR-5 ovarian 82.3% | OVCAR-4 ovarian 44.3% | SK-OV-3 ovarian 82.2% | OVCAR-3 ovarian 57.1% | HS 578T breast 74.3% | NCI/ADR-RES ovarian 49.7%
